According to PubChem BioAssay AID1159580 (chemical genetic matrix, 2015):
Values joined by “and” are separate entries in the source; they are usually repeats but may differ in a detail not shown here. Identical values can stand only once. Hit rate of the full screen: of about 5,500 compounds, about 2,000 (36%) were called active. About 18% were inconclusive and are not listed. Rule as the data show it: active = normalized growth mostly below about 0.91 (no sharp cut-off); inconclusive = no clear call, values can overlap the other calls; inactive = mostly above about 0.92. Some of the results follow.

Test: chemical genetic growth profiling, strain panel (AID 1159580);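 also: tested at 20 µM; growth read once vehicle control cultures reached saturation at 30 °C; 1 = growth at the plate median or of vehicle wells; lower values mean less growth of the strain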
Details: S. cerevisiae deletion strains, growth OD

Measured: normalized growth

CC(C(=O)O)c1cccc(C(=O)c2ccccc2)c1 (stereo not drawn)
inactive: locus YAL013W, strain DEP1, stronger effect = lower value 1.01 | locus YAL021C, strain ccr4, stronger effect = lower value 0.995 | locus YAL026C, strain drs2, stronger effect = lower value 0.981 | locus YAL030W, strain snc1, stronger effect = lower value 0.997 | locus YAL040C, strain CLN3, stronger effect = lower value 1 | locus YBL061C, strain skt5, stronger effect = lower value 0.998 | locus YBR009C, strain hhf1, stronger effect = lower value 0.979 | locus YBR021W, strain FUR4, stronger effect = lower value 1.01 | locus YBR023C, strain chs3, stronger effect = lower value 0.985 | locus YBR171W, strain sec66, stronger effect = lower value 0.98 | locus YBR229C, strain ROT2, stronger effect = lower value 1 | locus YBR231C, strain swc5, stronger effect = lower value 1 | locus YBR279W, strain paf1, stronger effect = lower value 0.972 | locus YCL011C, strain gbp2, stronger effect = lower value 0.991 | locus YCL016C, strain dcc1, stronger effect = lower value 0.969 | locus YCL029C, strain bik1, stronger effect = lower value 0.962 | locus YCL061C, strain MRC1 (second series), stronger effect = lower value 1.01 | locus YCL069W, strain vba3, stronger effect = lower value 0.983 | locus YCR088W, strain abp1, stronger effect = lower value 0.989 | locus YDL005C, strain med2, stronger effect = lower value 0.98 | locus YDL035C, strain GPR1, stronger effect = lower value 1 | locus YDL040C, strain nat1, stronger effect = lower value 0.986 | locus YDL074C, strain BRE1, stronger effect = lower value 1.06 | locus YDL101C, strain DUN1, stronger effect = lower value 1 | locus YDL134C, strain PPH21, stronger effect = lower value 0.994 | locus YDL185W, strain tfp1, stronger effect = lower value 0.941 | locus YDL192W, strain arf1, stronger effect = lower value 0.978 | locus YDR001C, strain nth1, stronger effect = lower value 0.983 | locus YDR069C, strain doa4, stronger effect = lower value 0.984 | locus YDR101C, strain arx1, stronger effect = lower value 1.02 | locus YDR137W, strain rgp1, stronger effect = lower value 0.953 | locus YDR159W, strain sac3, stronger effect = lower value 0.928 | locus YDR162C, strain NBP2, stronger effect = lower value 0.979 | locus YDR195W, strain ref2 1.02 | locus YDR297W, strain sur2, stronger effect = lower value 0.982 | locus YDR318W, strain mcm21, stronger effect = lower value 0.969 | locus YDR334W, strain swr1, stronger effect = lower value 0.984 | locus YDR335W, strain msn5, stronger effect = lower value 1.01 | locus YDR363W, strain ESC2, stronger effect = lower value 0.998 | locus YDR388W, stronger effect = lower value 0.989 | locus YDR392W, strain spt3, stronger effect = lower value 0.871 | locus YDR502C, strain sam2, stronger effect = lower value 1 | locus YEL003W, strain gim4, stronger effect = lower value 1 | locus YEL037C, strain rad23, stronger effect = lower value 0.987 | locus YEL061C, strain CIN8 (second series), stronger effect = lower value 0.996 | locus YEL061C, strain CIN8, stronger effect = lower value 1 | locus YER002W, strain NOP16, stronger effect = lower value 0.992 | locus YER015W, strain faa2, stronger effect = lower value 0.966 | locus YER016W, strain bim1, stronger effect = lower value 0.974 | locus YER110C, stronger effect = lower value 0.957 | locus YER111C, strain swi4, stronger effect = lower value 0.979 | locus YER155C, strain BEM2 (second series), stronger effect = lower value 0.986 | locus YER155C, strain BEM2, stronger effect = lower value 0.994 | locus YER167W, strain BCK2, stronger effect = lower value 1 | locus YFR010W, strain ubp6, stronger effect = lower value 1 | locus YGL078C, strain dbp3, stronger effect = lower value 0.99 | locus YGL086W, strain mad1, stronger effect = lower value 1.01 | locus YGL167C, strain pmr1, stronger effect = lower value 0.991 | locus YGL173C, strain kem1, stronger effect = lower value 1.01 | locus YGL227W, strain vid30, stronger effect = lower value 1 | locus YGL240W, strain doc1, stronger effect = lower value 0.995 | locus YGL248W, strain PDE1, stronger effect = lower value 1.02 | locus YGL253W, strain hxk2, stronger effect = lower value 0.984 | locus YGR078C, strain PAC10, stronger effect = lower value 1.02 | locus YGR135W, strain pre9, stronger effect = lower value 0.958 | locus YGR229C, strain SMI1, stronger effect = lower value 1.01 | locus YGR252W, strain gcn5, stronger effect = lower value 1.03 | locus YHR013C, strain ard1, stronger effect = lower value 0.964 | locus YHR027C, strain rpn1, stronger effect = lower value 1.01 | locus YHR030C, strain SLT2, stronger effect = lower value 0.982 and 1.04 | locus YHR079C, strain IRE1 (second series), stronger effect = lower value 0.974 | locus YHR079C, strain IRE1, stronger effect = lower value 1.04 | locus YHR094C, strain hxt1, stronger effect = lower value 0.979 | locus YHR129C, strain ARP1, stronger effect = lower value 0.987 | locus YHR142W, strain chs7, stronger effect = lower value 0.966 | locus YHR200W, strain rpn10, stronger effect = lower value 0.955 | locus YIL066C, strain RNR3, stronger effect = lower value 1.02 | locus YIL073C, strain SPO22, stronger effect = lower value 0.868 | locus YIL125W, strain kgd1, stronger effect = lower value 0.984 | locus YIR030C, strain dcg1, stronger effect = lower value 0.961 | locus YJL092W, strain hpr5, stronger effect = lower value 0.997 | locus YJL095W, strain BCK1 (second series), stronger effect = lower value 0.978 | locus YJL095W, strain BCK1, stronger effect = lower value 1.05 and 1.01 | locus YJL115W, strain asf1, stronger effect = lower value 0.98 | locus YJL129C, strain trk1, stronger effect = lower value 0.942 | locus YJL134W, strain LCB3, stronger effect = lower value 0.991 | locus YJL154C, strain vps35, stronger effect = lower value 0.982 | locus YJL164C, strain tpk1, stronger effect = lower value 0.985 | locus YJL166W, strain qcr8, stronger effect = lower value 0.999 | locus YJL168C, strain set2, stronger effect = lower value 0.978 | locus YJL187C, strain SWE1 (second series), stronger effect = lower value 1.03 | locus YJR043C, strain POL32, stronger effect = lower value 1.03 | locus YJR066W, strain TOR1, stronger effect = lower value 0.965
